# A number with no mark means an inactive call. Records with an inconclusive call do not appear. A call without a number means that no potency is given here. The source made the active and inactive calls. Unless noted, the call rests on the fitted dose curve; in most records, active means well fitted curve in the direction sought with a large enough effect; inconclusive means small, poorly fitted or top-dose-only effect, or another doubt; inactive means no such curve, though single readings can be large; an effect the other way counts as inactive or inconclusive.
# Assays:
# [1] = tested on: C33A; assay: Primary qHTS to identify gynecologic anti-cancer compounds using libraries of approved drugs and bioactive compounds (AID 1345084); details: Gynecologic cancer cell panel viability, ATPlite luminescence, 48 h; series mostly up to 57.5 µM; further: nearly all actives have a fitted effect of over 55% in size; further: potency means the concentration at half of the fitted maximal effect
# Procedure, shortened: (§1)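 Measured: luminescence after ATPlite addition (15 min, RT). Exposure: 48 h, 37 C, 5% CO2.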
# [2] = tested on: CAOV3; assay: as above; details: Gynecologic cancer cell panel viability, ATPlite luminescence, 48 h; series mostly up to 57.5 µM
# Procedure, shortened: as §1
# [3] = tested on: CASKI; assay: as above; details: Gynecologic cancer cell panel viability, ATPlite luminescence, 48 h; series mostly up to 57.5 µM
# Procedure, shortened: as §1
# [4] = tested on: Es-2; assay: as above; details: Gynecologic cancer cell panel viability, ATPlite luminescence, 48 h; series mostly up to 57.5 µM
# Procedure, shortened: as §1
# [5] = tested on: HeLa; assay: as above; details: Gynecologic cancer cell panel viability, ATPlite luminescence, 48 h; series mostly up to 57.5 µM
# Procedure, shortened: as §1
# [6] = tested on: Hek293T; assay: as above; details: Gynecologic cancer cell panel viability, ATPlite luminescence, 48 h, control line for the selectivity index; series mostly up to 57.5 µM
# Procedure, shortened: as §1
# [7] = tested on: JEG-3; assay: as above; details: Gynecologic cancer cell panel viability, ATPlite luminescence, 48 h; series mostly up to 57.5 µM
# Procedure, shortened: as §1
# [8] = tested on: OV90; assay: as above; details: Gynecologic cancer cell panel viability, ATPlite luminescence, 48 h; series mostly up to 57.5 µM
# Procedure, shortened: as §1
# [9] = tested on: PA-1; assay: as above; details: Gynecologic cancer cell panel viability, ATPlite luminescence, 48 h; series mostly up to 57.5 µM
# Procedure, shortened: as §1
# [10] = tested on: Tov-21-G; assay: as above; details: Gynecologic cancer cell panel viability, ATPlite luminescence, 48 h; series mostly up to 57.5 µM
# Procedure, shortened: as §1
# [11] = tested on: Tov112D; assay: as above; details: Gynecologic cancer cell panel viability, ATPlite luminescence, 48 h; series mostly up to 57.5 µM
# Procedure, shortened: as §1
# [12] = Drug repurposing screens with cells derived from glioblastoma tumor samples (AID 1345199); details: GBM patient neurospheres viability, ATP luminescence, 48 h; further: nearly all actives have a fitted effect of over 40% in size; further: potency means the concentration at half of the fitted maximal effect
# Procedure, shortened: (§2)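 Four patient lines of CD133+ GBM neurospheres were screened at several concentrations; hits were retested in those lines plus three slower-growing GBM lines, using 48-hour treatment and ATP-based viability.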
# [13] = tested on: astro; assay: as above; details: viability, ATP luminescence, 48 h; series mostly up to 45.9 µM
# Procedure, shortened: as §2
# [14] = tested on: UISO; assay: qHTS assay to identify novel small-molecules to repurpose for Merkel cell carcinoma treatment (AID 1296009); details: MCC and control cell lines, CellTiter-Glo viability, 72 h; series mostly up to 46 µM; further: nearly all actives have a fitted effect of over 60% in size
# Procedure, shortened: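 Cells exposed to NPC (8-point) and MIPE (11-point) compound dilutions for 72 hr at 37 degree celsius; viability read by CellTiter-Glo luminescence, normalized to no-cell and DMSO in-plate controls.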
# [15] = tested on: SKOV3; assay: Primary qHTS to identify gynecologic anti-cancer compounds using libraries of approved drugs and bioactive compounds (AID 1345084); details: Gynecologic cancer cell panel viability, ATPlite luminescence, 48 h; series mostly up to 57.5 µM; further: nearly all actives have a fitted effect of over 55% in size; further: potency means the concentration at half of the fitted maximal effect
# Procedure, shortened: as §1
# [16] = molecular target: Nuclear receptor subfamily 1 group I member 2 (Rattus norvegicus) (UniProt Q9R1A7); assay: qHTS assay for small molecule activators of the rat pregnane X receptor (rPXR) signaling pathway (AID 651751; call rule not given here); details: rPXR reporter cells, luciferase (One-Glo), 24 h
# Sequence of Nuclear receptor subfamily 1 group I member 2 (Rattus norvegicus) (Q9R1A7 whole entry, looked up): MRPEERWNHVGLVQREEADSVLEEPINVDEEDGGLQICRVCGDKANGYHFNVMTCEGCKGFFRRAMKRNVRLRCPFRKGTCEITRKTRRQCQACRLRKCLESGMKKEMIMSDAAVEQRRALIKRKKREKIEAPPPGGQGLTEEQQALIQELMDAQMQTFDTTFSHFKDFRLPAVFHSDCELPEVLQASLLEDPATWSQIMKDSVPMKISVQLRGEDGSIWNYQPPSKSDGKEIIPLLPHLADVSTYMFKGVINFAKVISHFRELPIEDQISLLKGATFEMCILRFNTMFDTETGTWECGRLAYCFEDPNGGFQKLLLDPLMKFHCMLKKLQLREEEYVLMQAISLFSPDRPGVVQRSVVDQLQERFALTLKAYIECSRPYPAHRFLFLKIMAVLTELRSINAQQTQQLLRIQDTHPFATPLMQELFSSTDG
# [17] = qHTS assay for small molecule activators of the human pregnane X receptor (PXR) signaling pathway (AID 720659; call rule not given here)
# [18] = at 45.9 µM (top of the series), tumour line B
# [19] = at 45.9 µM (top of the series), tumour line D
# [20] = at 46.1 µM (top of the series), tumour line C
# [21] = at 20 µM (top of the series), tumour line C
# [22] = at 21.2 µM (top of the series), tumour line B
smiles,measurement,setting,value
CO[C@H]1C[C@@H]2CC[C@@H](C)[C@@](O)(O2)C(=O)C(=O)N2CCCC[C@H]2C(=O)O[C@H]([C@H](C)C[C@@H]2CC[C@@H](OC(=O)C(C)(CO)CO)[C@H](OC)C2)CC(=O)[C@H](C)/C=C(\C)[C@@H](O)[C@@H](OC)C(=O)[C@H](C)C[C@H](C)/C=C/C=C/C=C/1C,Potency,[1],inactive
same,Potency,[2],inactive
same,Potency,[3],inactive
same,Potency,[4],inactive
same,Potency,[5],inactive
same,Potency,[6],inactive
same,Potency,[7],inactive
same,Potency,[8],inactive
same,Potency,[9],inactive
same,Potency,[10],inactive
same,outcome,[11],inactive
same,"activity, negative = cell killing",[12]; [18],-14.4%
same,"activity, negative = cell killing",[12]; [19],-16%
same,"activity, negative = cell killing","[12]; at 46 µM (top of the series), tumour line A",-25.2%
same,"activity, negative = cell killing",[12]; [20],-22.5%
same,Potency,[13],inactive
CN1CCN(C(c2ccccc2)c2ccc(Cl)cc2)CC1 (stereo unspecified),"activity, negative = cell killing",[12]; [21],3.89%
same,"activity, negative = cell killing",[12]; [22],-16.8%
same,Potency,[12]; tumour line A,11.2 µM (active)
C=Cc1ccc(S(=O)(=O)O)cc1,"activity, negative = cell killing",[12]; [18],-6.14%
same,"activity, negative = cell killing",[12]; [19],-2.96%
CSc1nc2cc(Oc3cccc(Cl)c3Cl)c(Cl)cc2[nH]1,"activity, negative = cell killing",[12]; [18],-12.6%
CC(=O)Nc1ccc(NC(=S)NC(=O)c2ccc(C(C)(C)C)cc2)cc1,Potency,[1],inactive
same,Potency,[2],inactive
same,Potency,[3],inactive
same,Potency,[5],inactive
same,Potency,[7],inactive
same,Potency,[8],inactive
same,Potency,[9],10 µM (active)
same,Potency,[13],3.98 µM (active)
CCCCCCCCCCCC(=O)N(CCO)CCO,"activity, negative = cell killing",[12]; [18],-26.4%
O=C1c2ccccc2C(=O)c2c1ccc(O)c2O,outcome,[14],inactive
same,Potency,[1],inactive
same,Potency,[2],inactive
same,Potency,[3],inactive
same,Potency,[4],inactive
same,Potency,[5],inactive
same,Potency,[6],inactive
same,Potency,[7],inactive
same,Potency,[8],inactive
same,Potency,[9],inactive
same,Potency,[10],inactive
same,outcome,[11],inactive
same,"activity, negative = cell killing",[12]; [18],-22.8%
same,"activity, negative = cell killing",[12]; [20],-2.45%
same,Potency,[13],inactive
O=C(O)c1ccc(OCCn2ccnc2)cc1,"activity, negative = cell killing",[12]; [18],-11.4%
same,"activity, negative = cell killing",[12]; [19],-25.4%
same,"activity, negative = cell killing",[12]; [20],-11.9%
COc1ccc(C[C@H](C)NC[C@@H](O)c2ccc(O)c(NC=O)c2)cc1,Potency,[1],inactive
same,Potency,[2],inactive
same,Potency,[3],inactive
same,Potency,[5],inactive
same,Potency,[7],inactive
same,Potency,[8],inactive
same,Potency,[9],inactive
same,Potency,[10],inactive
same,"activity, negative = cell killing",[12]; [19],-10.9%
same,"activity, negative = cell killing",[12]; [20],-28.7%
same,Potency,[12]; tumour line A,17.8 µM (active)
same,Potency,[13],inactive
CN(C)CCOc1ccc(/C(=C(/CCCl)c2ccccc2)c2ccccc2)cc1,"activity, negative = cell killing",[12]; [20],-18.9%
same,Potency,[12]; tumour line A,8.91 µM (active)
same,Potency,[12]; tumour line D,12.6 µM (active)
N[C@@H](Cc1cc(I)c(Oc2ccc(O)c(I)c2)c(I)c1)C(=O)O,Potency,[1],inactive
same,Potency,[3],inactive
same,Potency,[4],inactive
same,Potency,[5],inactive
same,Potency,[6],inactive
same,Potency,[7],inactive
same,Potency,[8],inactive
same,Potency,[9],inactive
same,outcome,[15],inactive
same,Potency,[10],inactive
same,outcome,[11],inactive
same,"activity, negative = cell killing",[12]; [18],0.914%
same,"activity, negative = cell killing",[12]; [20],-18.1%
same,Potency,[12]; tumour line A,11.2 µM (active)
same,Potency,[13],inactive
same,max response,[16],-4.55%
same,outcome,[17],inactive
O=C(Nc1ccc(O)cc1)c1ccccc1O,"activity, negative = cell killing",[12]; [20],-27.7%
C=C1CC[C@H](O)CC1=C/C=C1\CCC[C@]2(C)[C@@H]([C@H](C)/C=C/[C@H](C)C(C)C)CC[C@@H]12,Potency,[1],inactive
same,Potency,[2],inactive
same,Potency,[3],inactive
same,Potency,[4],inactive
same,Potency,[5],inactive
same,Potency,[6],inactive
same,Potency,[7],inactive
same,Potency,[8],inactive
same,Potency,[9],inactive
same,outcome,[15],inactive
same,Potency,[10],inactive
same,outcome,[11],inactive
same,"activity, negative = cell killing",[12]; [20],6.83%
same,Potency,[12]; tumour line A,10 µM (active)
CC(=O)Oc1cccc2c1C(=O)c1c(OC(C)=O)cc(C(=O)O)cc1C2=O,outcome,[14],inactive
same,Potency,[1],inactive
same,Potency,[4],inactive
same,Potency,[5],inactive
same,Potency,[7],inactive
same,outcome,[11],inactive
same,"activity, negative = cell killing",[12]; [18],-17.6%
same,"activity, negative = cell killing",[12]; [19],-16.7%
same,Potency,[13],inactive
CC(=O)[C@H]1CC[C@H]2[C@@H]3C=CC4=CC(=O)CC[C@@]4(C)[C@H]3CC[C@]12C,"activity, negative = cell killing",[12]; [21],-18.4%
same,"activity, negative = cell killing",[12]; [22],-29%
same,Potency,[12]; tumour line A,3.55 µM (active)
CC1=C[C@H](O)CC(C)(C)[C@H]1/C=C/C(C)=C/C=C/C(C)=C/C=C/C=C(C)/C=C/C=C(C)/C=C/C1=C(C)C[C@@H](O)CC1(C)C,"activity, negative = cell killing",[12]; [18],-18.9%
same,"activity, negative = cell killing",[12]; [19],-21.1%
same,"activity, negative = cell killing",[12]; [20],-27.4%
CCN(CC)CCOCCOC(=O)C(CC)(CC)c1ccccc1,Potency,[1],inactive
same,Potency,[2],inactive
same,Potency,[3],inactive
same,Potency,[4],inactive
same,Potency,[5],inactive
same,Potency,[6],inactive
same,Potency,[7],inactive
same,Potency,[9],inactive
same,outcome,[15],inactive
same,Potency,[10],inactive
same,outcome,[11],inactive
same,"activity, negative = cell killing",[12]; [20],-23.4%
same,Potency,[12]; tumour line A,1.41 µM (active)
same,Potency,[12]; tumour line B,14.1 µM (active)
same,Potency,[12]; tumour line D,8.91 µM (active)
